Screening results as filed in PubChem BioAssay.
An excerpt weighted towards active compounds, which were near 10% of everything screened.
GLA inh pH 4.5: alpha-galactosidase A (human) inhibition, pH 4.5. P06280. purified enzyme, 4-MU-alpha-Gal fluorescence, pH 4.5. activity change, negative = inhibition, % at 105 µM. 230,000 tested, under 10 active;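 note: 0% = full activity with enzyme and -100% = basal without enzyme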
ALDH1A1 block: blocks purified human ALDH1A1 activity. Purified ALDH1A1, NADH fluorescence, propionaldehyde substrate. Potency, µM (doses to about 75.3 µM), for inactives: at the top dose activity, negative = inhibition, hits mostly inhibitors. hit rate 7.3% among 220,000. AID 1030. P00352; active = well fitted inhibition curve with a large enough effect, not every such curve was filed as active; inconclusive = small, poorly fitted or top-dose-only effect, or another doubt; inactive = no such curve, though single readings can be large or run the other way;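 note: potency is the fitted concentration of half-maximal effect; plate controls were no enzyme wells and a reference inhibitor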
12-hLO inh: 12-hLO (ALOX12) enzyme inhibition | purified 12-hLO, xylenol orange hydroperoxide absorbance | AID 1452 | P18054 | Potency, µM (top dose mostly 57.1 µM), without a hit: at the highest dose activity change, negative = inhibition, usual class: inhibitors | hit rate 0.12% among 150,000; note: potency is the fitted concentration of half-maximal effect; nearly all actives have a fitted effect of over 55% in size
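Hydroperoxide formation by human 12-lipoxygenase from 40 uM arachidonic acid was followed colorimetrically via ferric-xylenol orange complex, using the 573/405 nm absorbance ratio. Enzyme concentration was 150 nM, with 30 min reaction at room temperature.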
GLA spleen mod: inhibitors or activators of human alpha-galactosidase in spleen homogenate; AID 2107; P06280; hit rate 0.008% among 240,000; Potency, µM (top dose mostly 80 µM), for the others: at the highest dose activity change, negative = inhibition, usual class: inhibitors; human spleen homogenate, 4MU-alpha-Gal fluorescence, 40 min;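 note: potency is the fitted concentration of half-maximal effect; 0% = enzyme with vehicle and -100% = no enzyme basal signal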
Target sequence (P06280 32-429 limits assumed): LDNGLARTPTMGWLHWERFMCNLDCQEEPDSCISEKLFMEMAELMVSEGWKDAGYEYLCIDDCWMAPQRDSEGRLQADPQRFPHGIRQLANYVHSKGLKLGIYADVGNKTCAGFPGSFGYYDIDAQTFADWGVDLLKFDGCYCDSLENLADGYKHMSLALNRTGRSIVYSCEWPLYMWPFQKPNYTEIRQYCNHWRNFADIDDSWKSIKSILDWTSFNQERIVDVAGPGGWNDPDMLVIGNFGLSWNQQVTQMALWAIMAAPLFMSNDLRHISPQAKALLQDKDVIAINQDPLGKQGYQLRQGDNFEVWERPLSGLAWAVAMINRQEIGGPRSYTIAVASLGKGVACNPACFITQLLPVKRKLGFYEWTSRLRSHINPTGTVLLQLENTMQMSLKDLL
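Human spleen homogenate (1 ug) as enzyme source, 4-methylumbelliferyl-alpha-D-galactopyranoside 1 mM final, citrate/phosphate pH 5.0 with 0.01% Tween-20. Compounds 40 min at 37C, NaOH/glycine stop; fluorescence Ex 365/Em 440, Hill-fit AC50.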
HPGD inh: inhibitors of human 15-hydroxyprostaglandin dehydrogenase (HPGD); P15428; purified HPGD, NADH fluorescence kinetic, PGE2 substrate; Potency, µM, for the others: at the highest dose activity change, negative = inhibition, usual class: inhibitors; hit rate 4.3% among 150,000; AID 894; active = well fitted inhibition curve with a large enough effect, not every such curve was filed as active; inconclusive = small, poorly fitted or top-dose-only effect, or another doubt; inactive = no such curve, though single readings can be large or run the other way; note: potency is the fitted concentration of half-maximal effect
Target sequence (P15428 whole entry, looked up): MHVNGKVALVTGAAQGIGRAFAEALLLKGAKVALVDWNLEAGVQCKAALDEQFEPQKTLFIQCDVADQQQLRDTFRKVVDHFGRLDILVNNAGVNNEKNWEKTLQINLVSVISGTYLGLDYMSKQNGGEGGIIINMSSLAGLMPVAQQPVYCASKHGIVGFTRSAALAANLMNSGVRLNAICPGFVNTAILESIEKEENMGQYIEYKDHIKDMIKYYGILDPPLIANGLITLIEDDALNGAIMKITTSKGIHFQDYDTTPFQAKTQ
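NADH formation kinetics: reaction with 30 uM PGE2 and 1 mM NAD+ (final), 20 nM enzyme, Tris-HCl pH 8 with Tween 20, after 15 min compound preincubation at room temperature. Fluorescence change, last versus first of five reads.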
PNC assembly inh: perinucleolar compartment assembly inhibition; PC3M PTB-GFP, PNC prevalence imaging, 16 h; stronger effect = lower value; activity change (PNC), negative = inhibition, % at 10 µM; hit rate 3.1% among 140,000;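 active = readout at or below -70, meaning at least 70% loss of cells showing the perinucleolar compartment, a nuclear body marking cancer cells; inconclusive = readout between -30 and a set limit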;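 note: plate controls were DMSO wells for no effect and camptothecin positive control wells for full effect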
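Compounds are pinned in duplicate onto adhered PC3M cells stably expressing GFP-tagged PTB and incubated 16 h at 37 C. Cells are then fixed, nuclei stained with Hoechst, and PNC-positive cells counted.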
Numbers without * were called inactive; ? = inconclusive; nt = not tested or not shown; [ ] = remark or other dose. Unless noted, calls come from the whole dose curve; as a rule, active = well fitted curve in the direction sought with a large enough effect; inconclusive = small, poorly fitted or top-dose-only effect, or another doubt; inactive = no such curve, though single readings can be large; an effect the other way counts as inactive or inconclusive. Unless noted, % is set by controls: 0 for no effect and ±100 for the full control effect.

SMILES	GLA inh pH 4.5	ALDH1A1 block	12-hLO inh	GLA spleen mod	HPGD inh	PNC assembly inh
N#Cc1cccc(CS(=O)(=O)c2nc3ccccc3s2)c1	-2	14µM*	nt	5%	-6%	nt
O=C(NC1CCCC1)c1cc(-c2cccs2)on1	-1	?	-4%	-1%	13µM*	-18
O=C(CSc1nnc(C2CC2)n1Cc1ccco1)NCC(F)(F)F	5	24µM*	nt	-4%	nt	nt
CCCCN1C(=O)C(O)(CC(=O)c2c(C)coc2C)c2ccccc21 (centres undefined)	4	10µM*	nt	0%	nt	nt
O=C1C[C@H]2OCC=C3CN4CC[C@@]5(C(=O)O)[C@H](N1)C2[C@H]3C[C@H]45 (some centres undefined)	nt	-5%[13.5 µM]	nt	nt	-1%	nt
C/C=C1\C(=O)C[C@H]2[C@@H]3CCC4=CC(=O)CC[C@]4(C)[C@H]3CC[C@]12C	nt	?	-14%	11%	-5%	nt
C/C(N)=C(/C#N)C(=O)COC(=O)c1cc(C)n(-c2ccc(F)cc2)c1C	3	13µM*	6%	6%	-27%	-129*
COCC(C)NC(=O)CSc1nnc(-c2cccc(S(=O)(=O)N3CCCCC3)c2)o1 (centres undefined)	-2	6%	nt	11%	nt	nt
N#CC(C#N)=C1C=CC=CN1/C(=C\c1ccco1)C(=O)c1ccc(Br)cc1	-7	?	-24%	1%	16µM*	1
COCCN(C(=O)CC(C)(C)C)c1nnc(-c2cccnc2)s1	-2	0%	3%	-11%	-4%	-6
c1ccc(Cn2nnc3c(N4CCc5ccccc5C4)ncnc32)cc1	1	?	0%	-14%	32µM*	30
Clc1cccc(NCc2cn3cccnc3n2)c1	-4	12%	nt	-1%	nt	nt
COc1ccc(-n2c(SCC#N)nnc2-c2ccc(NS(=O)(=O)c3ccc(C)cc3)cc2)cc1	-3	?	-24%	-8%	14µM*	?
Cc1ccc(NC(=O)c2cc(N3C(=O)C4CC=CCC4C3=O)ccc2N2CCCCC2)cc1 (centres undefined)	2	?	2%	7%	?	66
C=CCn1c2ccccc2c2nnc(SCCCn3c(=O)[nH]c4ccccc43)nc21	-14	-7%	0%	0%	14µM*	3
COc1cc(NS(=O)(=O)c2ccc(NC(=S)NC(=O)c3ccco3)cc2)ncn1	9	?	nt	-8%	nt	nt
CN1CCN(S(=O)(=O)c2ccc(NC(=S)NC(=O)c3ccc(Cl)cc3)cc2)CC1	-7	-10%	?	-7%	nt	8
Cc1ccc(-c2cn3cccc(C)c3n2)cc1	-3	?	nt	6%	nt	nt
C=CCN=C(NC#N)SCc1ccccc1	-25	8%	0%	3%	2%	34
O=C(NCCN1CCOCC1)C1(C(F)(F)F)C/C(=C\CCO)CCCO1 (centres undefined)	nt	nt	nt	9%	nt	nt
O=C(NCCN1C(=O)C2C3C=CC(C3)C2C1=O)Nc1cccnc1 (centres undefined)	-6	-12%	0%	1%	3%	-28
Cc1ccc(-c2cc(C(=O)N/N=C/c3c(C)nn(-c4ccccc4)c3C)n[nH]2)s1	?	?	1%	1%	?	-115*
COc1ccccc1Nc1ccc(N)cc1	7	28µM*	nt	3%	nt	nt
O=C1CCC(=O)N1OCCCOc1ccc(Br)cc1Cl	-5	-2%	-2%	-4%	18µM*	-11
CCCC1CCC(=NNS(=O)(=O)c2ccc(C)c([N+](=O)[O-])c2)CC1 (centres undefined)	-4	?	-4%	-3%	-3%	?
SMILES	GLA inh pH 4.5	ALDH1A1 block	12-hLO inh	GLA spleen mod	HPGD inh	PNC assembly inh
C[C@H](Br)C(=O)c1ccc2cc(Br)c3ccccc3c2c1	nt	?	4%[11.4 µM]	nt	1%	nt
COc1ccc(C2=CC(=O)CC(c3ccccc3)C2)cc1 (centres undefined)	-2	?	nt	6%	nt	nt
CSc1ccccc1NC(=O)CSCc1ccc(C)cc1	1	-16%	-4%	-8%	16µM*	25
O=C(COc1ccccc1Cl)NC(=S)N1CCc2ccccc21	9	-6%	-10%	-10%	20µM*	?
c1ccc(-n2nnnc2NCCc2c[nH]c3ccccc23)cc1	2	?	-6%	-1%	-5%	-5
O=C1CC(c2ccccc2F)c2c(c3ccccc3[nH]c2=O)O1 (centres undefined)	8	nt	nt	-1%	nt	nt
C=C1C(C(=O)Nc2ccccc2)C1C(=O)Nc1ccccc1 (centres undefined)	4	nt	nt	6%	nt	nt
Cc1cc(C)c(S(=O)(=O)Nc2ccc3c4c(cccc24)CC3)c(C)c1	-11	?	-15%	5%	-13%	-88*
Cn1nc(C(=O)NCc2ccccc2)c2ccccc2c1=O	-6	20µM*	2%	1%	-13%	-7
COc1ccc(NC(=O)COC(=O)/C=C/C(=O)OCC(=O)Nc2ccc(OC)c(Cl)c2)cc1Cl	-17	11µM*	2%	-8%	-14%	27
COCC1CCN(Cc2nc(-c3cccs3)no2)C1 (centres undefined)	2	28µM*	nt	-3%	nt	nt
O=C(NCCN1CCOCC1)C1CCN(S(=O)(=O)N2CCCCC2)CC1	-7	?	1%	6%	-9%	-5
Cc1cc2c3c(cccc3n1)C(=O)c1ccccc1-2	-9	-11%	nt	1%	-3%	nt
COc1ccc(-n2c(C)nc3sc4c(c3c2=O)CCC4)cc1	0[21.1 µM]	8%	nt	3%	nt	nt
CCN(CC)C(=O)c1ccc(C)c(Br)c1	6	7%	1%	2%	18µM*	22
COC(=O)c1ccc(C(NC(=O)OCc2ccccc2)/C(F)=C/[C@@H](C)C(=O)NCc2cc(C)on2)cc1 (some centres undefined)	1	-5%	-1%	0%	-10%	nt
CCN1CCc2c(OCC(=O)N3CCC(C)CC3)cccc2C1=O	-2	4%	nt	0%	nt	nt
CCCCNC(=S)NNC(=O)c1ccc(Br)o1	10	7%	3%	-3%	-17%	20
COC(=O)c1ccc(N2C(=O)CC(N(C)Cc3ccccc3)C2=O)cc1 (centres undefined)	-5	8.9µM*	-5%	-6%	-13%	7
CN1CCN(c2nc3c(c(=O)[nH]c(=O)n3C)n2CCCSc2nnnn2-c2ccccc2)CC1	4	22µM*	nt	-3%	nt	nt
Cn1c(=O)c(C(=O)Nc2ncccc2O)c(O)c2ccccc21	10	-5%	-14%	-4%	22µM*	-13
Cc1ccc(SCc2ccc(C(=O)N3CCCCC3)cc2)cc1	-1	4µM*	nt	-5%	nt	nt
CCCCCCCC/C=C\CCCCCCCC(=O)OC[C@@H](O)COP(=O)(O)O	-6	2%	-2%	-16%	-1%	nt
S=c1[nH]nc(-c2ccc3ccccc3n2)n1Cc1ccccc1	-3	6%	1%	-9%	11µM*	24
